The values below come from PubChem BioAssay (NCATS).

“And” between values parts separate entries of the source, which are not always exact repeats. Equal entries are not always repeated. Records with an inconclusive call do not appear. A structure can be active in one record and inactive in another. The source made the active and inactive calls. Unless noted, the call rests on the fitted dose curve; in most records, active means well fitted curve in the direction sought with a large enough effect; inconclusive means small, poorly fitted or top-dose-only effect, or another doubt; inactive means no such curve, though single readings can be large; an effect the other way counts as inactive or inconclusive.

For experiment [1], the target named is Protein phosphatase 1D (Homo sapiens) (UniProt O15297). In words: Rhodamine-PBP qHTS Assay for Modulators of WT P53-Induced Phosphatase 1 (WIP1) (AID 1347425). Summed up: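 5 nM WIP1 + 10 uM Rh-PBP, 50 mM Tris pH 7.5, 30 mM MgCl2, 1 mM TCEP, 0.1 mM EGTA, BSA; cpds pinned, 1 hr RT; + 10 uM phosphopeptide; fluorescence 1-min reads x 11 min; delta = f1 - f0.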
Sequence of Protein phosphatase 1D (Homo sapiens) (O15297 whole entry, looked up): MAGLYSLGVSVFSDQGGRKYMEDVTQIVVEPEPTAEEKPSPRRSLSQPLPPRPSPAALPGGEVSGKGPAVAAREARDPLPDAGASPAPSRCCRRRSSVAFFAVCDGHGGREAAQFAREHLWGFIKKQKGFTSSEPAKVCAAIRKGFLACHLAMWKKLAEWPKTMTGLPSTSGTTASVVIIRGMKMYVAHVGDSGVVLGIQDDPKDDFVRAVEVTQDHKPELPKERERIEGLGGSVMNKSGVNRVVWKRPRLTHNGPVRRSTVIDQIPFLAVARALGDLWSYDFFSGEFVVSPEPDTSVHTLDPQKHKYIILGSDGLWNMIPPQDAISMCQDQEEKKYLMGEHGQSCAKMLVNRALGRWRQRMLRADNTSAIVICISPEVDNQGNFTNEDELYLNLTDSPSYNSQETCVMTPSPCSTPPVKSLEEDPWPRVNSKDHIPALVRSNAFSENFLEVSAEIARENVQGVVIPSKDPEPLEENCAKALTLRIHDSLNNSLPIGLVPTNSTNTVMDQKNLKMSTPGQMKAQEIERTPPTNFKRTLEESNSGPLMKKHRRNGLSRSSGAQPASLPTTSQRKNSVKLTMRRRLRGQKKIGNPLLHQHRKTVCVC
A general note: In qHTS, concentration-response curves come from the screen itself.

The nature of experiment [2]: Primary qHTS for inhibitors of La Crosse Virus (LACV) - induced cell death in SH-SY5Y cells (AID 1508616).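 Further: top concentration of the series differs between compounds; higher means more rescue of cells from virus-induced death.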 The gist of the method:
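Screening measures cell viability in LACV-infected SH-SY5Y cultures. Compound was added before virus (0.01 MOI), and ATP was detected by luminescence 6 days later.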

The target in experiment [3] is Calcium and integrin-binding protein 1 (Homo sapiens) (UniProt Q99828). Put plainly: Primary qHTS for Identification of Calcium Integrin Binding Protein 1 (CIB1) Competitor (AID 1508620). Further: potency means the concentration at half of the fitted maximal effect. Summed up: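 Fluorescence polarization competition: GST-tagged CIB1 (1 uM final) preincubated with compound 15 min at room temperature, then FITC-labelled alphaIIb peptide (100 nM final) added. After 15 min at room temperature, polarization read at Ex 480/Em 540.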
Sequence of Calcium and integrin-binding protein 1 (Homo sapiens) (Q99828 whole entry, looked up): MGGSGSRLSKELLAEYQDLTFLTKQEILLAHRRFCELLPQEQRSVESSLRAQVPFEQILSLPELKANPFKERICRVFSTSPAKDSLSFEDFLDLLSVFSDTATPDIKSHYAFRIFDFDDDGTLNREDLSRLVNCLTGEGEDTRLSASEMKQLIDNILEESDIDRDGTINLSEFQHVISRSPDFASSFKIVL

A short description of experiment [4]: Primary qHTS for small molecule stabilizers of the endoplasmic reticulum resident proteome: Secreted ER Calcium Modulated Protein (SERCaMP) assay (AID 1508630). Summed up: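 The SH-SY5Y reporter protocol was run at 3 concentrations up to 38.3 uM (primary) or 11 concentrations (follow-up): 16 h compound, 100 nM thapsigargin for 4 h, then extracellular luciferase luminescence.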

Experiment [5] in a line: A High-Content qHTS Against Drug Library for the Identification of Small Molecules that Inhibit DYT1 Early Onset Primary Dystonia-Associated Cell Pathology (AID 1645839; calls by dose curve; further: potency means the concentration at half of the fitted maximal effect). The gist of the method:
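Cells were seeded and left for 24 h, then dosed with compound alongside tetracycline induction of mutant EGFP-TorsinA. They were incubated for 48 h, fixed in 4% paraformaldehyde, permeabilized and imaged for mislocalization (%pathology) and cell count.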

In experiment [6] the target is Cytochrome P450 2D6 (Homo sapiens) (UniProt P10635). Put plainly: Cytochrome P450 family 2 subfamily D member 6 (CYP2D6) small molecule antagonists: luciferase biochemical (cell-free) qHTS assay (AID 1645840; active means well fitted curve in the direction sought with a large enough effect in the repeat runs; an effect the other way counts as inactive or inconclusive; further: nearly all actives have a fitted effect of over 55% in size; further: potency means the concentration at half of the fitted maximal effect). The gist of the method:
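P450-Glo CYP2D6 system: proluciferin substrate converted by enzyme to luciferin, read by luminescence proportional to activity. Enzyme-substrate mix with compound 10 min at room temperature, then NADPH regeneration 1 h before detection reagent.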

For experiment [7], the target named is Cytochrome P450 2C9 (Homo sapiens) (UniProt P11712). Put plainly: Cytochrome P450 family 2 subfamily C member 9 (CYP2C9) small molecule antagonists: luciferase biochemical (cell-free) qHTS assay (AID 1645842; active means well fitted curve in the direction sought with a large enough effect in the repeat runs; an effect the other way counts as inactive or inconclusive; further: nearly all actives have a fitted effect of over 55% in size; further: potency means the concentration at half of the fitted maximal effect). The gist of the method:
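P450-Glo CYP2C9 system: proluciferin substrate with enzyme in mix containing 0.4% BSA, 10 min at room temperature, then NADPH regeneration solution added and incubated 1 h at 37C. Detection reagent stopped reaction; luminescence read after 20 min as RLU.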

Experiment [8] can be described thus: Primary qHTS for inhibitors of nuclear receptor binding SET domain protein 2 (NSD2) in an isogenic RCH-ACV NSD2 p.E1099K mutant (9B) (AID 1645876). Further: nearly all actives have a fitted effect of over 70% in size. Further: potency means the concentration at half of the fitted maximal effect.
A short description of experiment [9]: Primary qHTS for inhibitors of nuclear receptor binding SET domain protein 2 (NSD2) in an RCH-ACV wild type WT cells (2C) (AID 1645877). Further: nearly all actives have a fitted effect of over 70% in size. Further: potency means the concentration at half of the fitted maximal effect.
The target of experiment [10] is Cytochrome P450 3A4 (Homo sapiens) (UniProt P08684). In words: Cytochrome P450 family 3 subfamily A member 4 (CYP3A4) small molecule antagonists: luciferase qHTS assay (AID 1645841; active means well fitted curve in the direction sought with a large enough effect in the repeat runs; an effect the other way counts as inactive or inconclusive; further: nearly all actives have a fitted effect of over 45% in size). The gist of the method:
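P450-Glo CYP3A4 enzyme with proluciferin substrate preincubated 10 min with compound at room temperature, then NADPH regeneration 1 h. Luciferin detection reagent added for 20 min; luminescence recorded. Ketoconazole positive control.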

Experiment [11] in a line: Validation qHTS assay for inhibitors of Activation Induced Cytidine Deaminase (AID): UDG Counterscreen signal (AID 1347427). The gist of the method:
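Fluorescence at 560 nm excitation, 665 nm emission reports UDG signal after 250 mM NaOH (2x) addition and 30 min. Enzymes (AID 1 uM, UDG 2 U/mL, at 4/3x) preincubated 10 min with compound, then 4 h with 4x 250 nM DJC20/DJC23 substrate at room temperature.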

Experiment [12] deals with Calcium and integrin-binding protein 1 (Homo sapiens) (UniProt Q99828). In words: Confirmatory qHTS for Identification of Calcium Integrin Binding Protein 1 (CIB1) Competitor (AID 1508617). Further: nearly all actives have a fitted effect of over 65% in size. Further: potency means the concentration at half of the fitted maximal effect. Summed up: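 Confirmatory qHTS measures displacement of a FITC-alphaIIb peptide (100 nM) from CIB1-GST (1 uM) by fluorescence polarization. Calcium-containing HEPES buffer, pH 7.4; two 15 min room-temperature incubations.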

The target is the same in experiment [13]. Put plainly: Validation qHTS for Identification of Calcium Integrin Binding protein 1 (CIB1) Competitor (AID 1508618). Summed up:
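Displacement of FITC-alphaIIb peptide (100 nM) from CIB1-GST (1 uM) is monitored by polarization in quantitative HTS format; buffer carries 5 mM CaCl2 and 125 mM NaCl at pH 7.4, incubations are at room temperature.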

Experiment [14] can be described thus: Counterscreen qHTS for small molecule stabilizers of the endoplasmic reticulum resident proteome: GLuc-NoTag assay (AID 1508627). Further: potency means the concentration at half of the fitted maximal effect. The gist of the method: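 Counterscreen line: SH-SY5Y-GLuc-NoTag. Seed, 5 h; compound, 19 h; thapsigargin 100 nM, 4 h; 37C/5% CO2. Readout: secreted GLuc luminescence, coelenterazine 0.07x final, no lysis.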
Background: Counterscreens check selectivity or assay interference.

Experiment [15] is described as follows: Confirmatory qHTS for small molecule stabilizers of the endoplasmic reticulum resident proteome: Secreted ER Calcium Modulated Protein (SERCaMP) assay (AID 1508628). Further: nearly all actives have a fitted effect of over 40% in size. Further: potency means the concentration at half of the fitted maximal effect. Summed up: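 GLuc-SERCaMP-expressing SH-SY5Y cells, pretreated 16 h with compound, are challenged with thapsigargin to empty ER calcium stores; after 4 h, coelenterazine is added directly to the medium and luminescence is imaged.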

A further experiment addresses Papain (Carica papaya) (UniProt P00784). Put plainly: Primary qHTS assay for inhibitors of the protease papain (AID 1645873).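 Further: papain turnover of Z-FR-AMC read as the AMC fluorescence gain over 10 min; series mostly up to about 50 µM.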
Experiment [16] concerns the target Protein phosphatase 1D (Homo sapiens) (UniProt O15297). In words: RapidFire Mass Spectrometry qHTS Assay for Modulators of WT P53-Induced Phosphatase 1 (WIP1) (AID 1347424). Further: series mostly up to about 63 µM. Summed up:
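RapidFire MS readout of dephosphorylated VEPPL-S-QETFS product, with 1 uM isotope-labelled peptide standard. Reaction: 10 nM WIP1, 2 uM phosphopeptide substrate, 5 min, room temperature, after 1 h compound preincubation; stopped with 0.5% formic acid.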

Sequence of Cytochrome P450 2D6 (Homo sapiens) (P10635 whole entry, looked up): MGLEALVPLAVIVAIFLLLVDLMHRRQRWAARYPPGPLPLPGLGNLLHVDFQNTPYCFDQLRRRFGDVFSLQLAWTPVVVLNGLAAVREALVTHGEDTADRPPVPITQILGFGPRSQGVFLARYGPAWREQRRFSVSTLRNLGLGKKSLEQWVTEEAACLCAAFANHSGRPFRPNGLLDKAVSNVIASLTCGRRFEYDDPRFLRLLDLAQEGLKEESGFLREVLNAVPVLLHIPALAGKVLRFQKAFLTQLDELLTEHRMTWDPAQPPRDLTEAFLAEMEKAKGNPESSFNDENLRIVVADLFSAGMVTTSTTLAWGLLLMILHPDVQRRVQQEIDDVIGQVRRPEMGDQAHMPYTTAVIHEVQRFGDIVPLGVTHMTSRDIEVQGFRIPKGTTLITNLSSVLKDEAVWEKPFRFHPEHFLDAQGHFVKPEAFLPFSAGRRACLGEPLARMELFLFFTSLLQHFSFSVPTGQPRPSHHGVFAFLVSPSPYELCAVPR
Sequence of Cytochrome P450 2C9 (Homo sapiens) (P11712 whole entry, looked up): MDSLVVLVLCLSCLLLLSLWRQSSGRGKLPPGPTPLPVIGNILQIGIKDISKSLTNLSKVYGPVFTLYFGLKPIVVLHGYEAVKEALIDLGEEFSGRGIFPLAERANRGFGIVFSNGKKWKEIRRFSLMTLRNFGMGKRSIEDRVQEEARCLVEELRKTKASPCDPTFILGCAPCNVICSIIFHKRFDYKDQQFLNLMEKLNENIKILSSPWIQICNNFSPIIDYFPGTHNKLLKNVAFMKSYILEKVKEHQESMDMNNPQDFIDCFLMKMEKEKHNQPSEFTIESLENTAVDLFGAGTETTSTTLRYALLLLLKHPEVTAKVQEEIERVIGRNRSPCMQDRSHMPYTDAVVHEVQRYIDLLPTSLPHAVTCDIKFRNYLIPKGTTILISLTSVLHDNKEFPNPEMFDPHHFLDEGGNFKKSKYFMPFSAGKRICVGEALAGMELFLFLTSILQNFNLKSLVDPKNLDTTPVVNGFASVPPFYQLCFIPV
Sequence of Cytochrome P450 3A4 (Homo sapiens) (P08684 whole entry, looked up): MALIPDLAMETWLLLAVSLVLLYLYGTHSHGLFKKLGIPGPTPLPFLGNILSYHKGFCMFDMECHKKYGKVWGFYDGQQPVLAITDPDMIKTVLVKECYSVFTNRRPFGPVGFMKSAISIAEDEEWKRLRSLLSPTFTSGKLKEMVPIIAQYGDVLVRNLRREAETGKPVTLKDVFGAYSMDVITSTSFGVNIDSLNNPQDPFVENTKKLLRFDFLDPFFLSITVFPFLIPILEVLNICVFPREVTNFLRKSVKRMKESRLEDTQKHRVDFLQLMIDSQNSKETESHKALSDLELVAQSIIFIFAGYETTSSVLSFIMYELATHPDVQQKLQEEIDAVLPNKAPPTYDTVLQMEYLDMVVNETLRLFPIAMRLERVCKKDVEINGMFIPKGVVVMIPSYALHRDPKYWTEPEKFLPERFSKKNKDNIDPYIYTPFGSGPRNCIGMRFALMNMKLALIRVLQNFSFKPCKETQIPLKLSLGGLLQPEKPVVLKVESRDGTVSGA
Sequence of Papain (Carica papaya) (P00784 whole entry, looked up): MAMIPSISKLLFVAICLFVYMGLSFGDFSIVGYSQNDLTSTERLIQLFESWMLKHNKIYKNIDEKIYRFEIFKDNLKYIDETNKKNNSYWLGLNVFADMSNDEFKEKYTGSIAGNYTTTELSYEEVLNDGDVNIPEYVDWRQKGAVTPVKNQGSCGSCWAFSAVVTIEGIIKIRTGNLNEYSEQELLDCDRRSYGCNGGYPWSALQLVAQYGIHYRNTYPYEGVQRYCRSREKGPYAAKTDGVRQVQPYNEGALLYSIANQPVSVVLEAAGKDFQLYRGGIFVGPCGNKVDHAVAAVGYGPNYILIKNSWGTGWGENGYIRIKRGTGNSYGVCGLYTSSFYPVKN

As to `CCc1nc(N)nc(N)c1-c1ccc(Cl)cc1`, the call in experiment [1] was inactive. Also, the Potency result in [2], in experiment [3], in experiment [4], in experiment [5] and in experiment [7] was “inactive” each time. The Potency in [6] is 12.3 µM (active); in [8], 2.37 µM (active) and 2.95 µM (active); in experiment [9] it was 3.35 µM (active) and 4.17 µM (active).

Take `Cc1cc(=O)c2c(O)c3c(O)cc(=O)c4c3c3c(cc(O)c1c23)C(C)(C)C=4O`: the compound was classed as inactive in [1] and in experiment [10]. Besides, the Potency result in experiment [2], in experiment [3], in experiment [4], in experiment [6], in [7] and in experiment [8] was “inactive” in each case.

As to `Cc1cc(=O)oc2cc(O)ccc12`, the compound was classed as inactive in experiment [1]. Moreover, the Potency result in [2], in experiment [3], in experiment [4], in experiment [5], in [6] and in [7] was “inactive” throughout. The Potency result in experiment [8] and in [9] was “inactive” throughout.

As for `Cc1c(C(=O)NN2CCCCC2)nn(-c2ccc(Cl)cc2Cl)c1-c1ccc(Cl)cc1`, the result in [1] was inactive. Moreover, the Potency entry in [2], in experiment [3] and in experiment [4] was “inactive” each time.

For the compound `CCN(CC)C(=S)SSC(=S)N(CC)CC`, the outcome in [1] and in [13] was inactive. Also, the Potency entry (in experiment [11]; in experiment [2]; in experiment [15]; in experiment [4]; in experiment [6]; in the experiment with Papain (Carica papaya)) was “inactive” in each case. In addition, the Potency was 14.1 µM (active) and inactive in experiment [12]; 44.7 µM (active) in experiment [3]; 28.2 µM (active) in experiment [14]; 10 µM (active) in experiment [5]; 7.7 µM (active) and 7.76 µM (active) in experiment [7]; 351 nM (active) and 2.66 µM (active) and 2.63 µM (active) in experiment [8]. In addition, the Potency in experiment [9] is 394 nM (active) and 4.22 µM (active) and 2.95 µM (active).

As to `O=C(O)c1cccnc1Nc1cccc(C(F)(F)F)c1`, the call in experiment [1] and in experiment [13] was inactive. Also, the Potency entry in [11], in experiment [2], in experiment [3], in experiment [4], in experiment [5] and in experiment [6] was “inactive” throughout. For the same compound, in [9], the Potency result is “inactive”.

As for `CC(S)C(=O)NCC(=O)O` (stereo unspecified), the compound was classed as inactive in experiment [1]. For the same compound, the Potency entry in experiment [2], in experiment [3], in [4], in experiment [5], in experiment [6] and in experiment [7] was “inactive” throughout. Moreover, the Potency result in experiment [8] and in [9] was “inactive” throughout.

As for `CN1CCC(=C2c3ccccc3CCc3sccc32)CC1`, the compound was classed as inactive in [1]. For the same compound, the Potency result in experiment [2], in experiment [3], in experiment [14] and in experiment [7] was “inactive” in each case. Moreover, the Potency in experiment [15] was 25.1 µM (active); in experiment [6], 1.1 µM (active); in experiment [9], 23.5 µM (active).

With `Cc1ccc(Nc2nccc(N(C)c3ccc4c(C)n(C)nc4c3)n2)cc1S(N)(=O)=O`, the Potency entry in [16], in experiment [2], in experiment [3], in [4] and in [5] was “inactive” each time. Also, the Potency in experiment [7] was 15.5 µM (active); in [8] it was 5.31 µM (active) and 1.83 µM (active) and 4.17 µM (active); in experiment [9] it was 9.44 µM (active) and 4.68 µM (active).

With `Cc1nc(-c2ccc(OCC(C)C)c(C#N)c2)sc1C(=O)O`, the Potency result in experiment [16], in [2], in experiment [3], in experiment [4], in [6] and in experiment [8] was “inactive” each time. Moreover, in experiment [9], the Potency result was “inactive”.
